# The list is not random: actives were taken first. Their share in the collection is about 19%.
# DT40 TDP1 CPT – DT40-hTDP1 cell growth loss with CPT; Potency, µM (titrated, usually from 46.2 µM), for the others: top-dose activity change, negative = growth inhibition, usual class: inhibitors; hit rate 12% among 420,000; AID 686979; chicken DT40 Tdp1-/-;hTDP1 cells + 20 nM CPT, ATP luminescence, 48 h; further: nearly all actives have a fitted effect of over 55% in size
#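 Cell growth measured by CellTiter-Glo luminescence after a minimum 48 h, 37 C compound exposure with 20 nM CPT in Tdp1-knockout DT40 cells stably expressing hTDP1, seeded 400/well; qHTS titration format.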
# RORgamma inh – ROR gamma (mouse) transcription inhibition; Drosophila S2 Gal4-RORgamma UAS-luciferase reporter, 20 h; Potency, µM (top dose mostly 53.6 µM), for inactives: at the top dose activity change, negative = inhibition, hits mostly inhibitors; hit rate 5.4% among 310,000; further: nearly all actives have a fitted effect of over 60% in size
# Target sequence (P51450 whole entry, looked up, the tested form may be a part): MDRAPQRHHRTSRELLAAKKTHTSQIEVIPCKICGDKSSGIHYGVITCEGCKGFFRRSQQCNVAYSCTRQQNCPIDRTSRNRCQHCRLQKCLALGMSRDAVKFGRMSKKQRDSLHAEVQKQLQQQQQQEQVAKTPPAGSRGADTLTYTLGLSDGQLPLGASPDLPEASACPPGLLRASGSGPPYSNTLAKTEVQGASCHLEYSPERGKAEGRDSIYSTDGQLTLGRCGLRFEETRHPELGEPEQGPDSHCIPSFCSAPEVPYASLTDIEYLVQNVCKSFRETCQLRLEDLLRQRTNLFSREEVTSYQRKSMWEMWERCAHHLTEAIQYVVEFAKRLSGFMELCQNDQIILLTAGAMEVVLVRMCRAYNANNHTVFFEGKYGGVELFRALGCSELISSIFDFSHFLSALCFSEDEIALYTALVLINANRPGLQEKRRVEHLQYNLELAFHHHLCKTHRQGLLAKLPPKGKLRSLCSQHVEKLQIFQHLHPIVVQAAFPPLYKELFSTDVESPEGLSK
#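 Drosophila S2 cells stably expressing Gal4-DBD/mouse RORγ fusion under metallothionein promoter plus UAS-luciferase; compound 1 h, then 700 uM CuSO4 induction for 20 h at ambient temperature; inhibition read as reduced luminescence.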
# TDP1 block – TDP1 (human) enzyme inhibition; Q9NUW8; recombinant TDP1, AlphaScreen DNA substrate cleavage; Potency, µM (series often up to 130 µM), without a hit: at the top dose activity change, negative = inhibition, actives largely listed as inhibitors; hit rate 0.28% among 350,000; AID 485290; further: nearly all actives have a fitted effect of over 40% in size
#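 Recombinant human Tdp1 (E. coli-expressed, 1 nM final) preincubated with compounds 15 min at room temperature, then 5'-biotin/3'-phosphotyrosine-FITC DNA substrate (15 nM final) added for 5 min. AlphaScreen beads (10 ug/ml final) added 10 min; cleavage lowers signal.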
# Gal4-VP16 FLuc – counter-screen for ROR gamma inhibitors: Gal4-VP16 reporter; Drosophila S2 Gal4-VP16 UAS-luciferase, luminescence, 20 h; Potency, µM (titrated, usually from 53.6 µM), without a hit: at the highest dose activity, negative = inhibition, hits mostly inhibitors; hit rate 3.5% among 310,000; AID 2546;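 further: Gal4-VP16 expression switched on by copper sulfate through the metallothionein promoter; nearly all actives have a fitted effect of over 50% in size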
# TDP1 cell noCPT – qHTS for Inhibitors of human tyrosyl-DNA phosphodiesterase 1 (TDP1): qHTS in cells in absence of CPT; AID 686978, 2013; Potency, µM (series often up to 46.2 µM), for the others: at the top dose activity change, negative = growth inhibition, most hits filed as inhibitors; DT40 Tdp1-/- hTDP1 cells, no CPT, ATP luminescence, 48 h; hit rate 15% among 420,000; further: nearly all actives have a fitted effect of over 55% in size
#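 Compound effects on proliferation are scored in DT40 Tdp1-/-;hTDP1 cells in the absence of CPT. ATP levels (CellTiter-Glo luminescence) are recorded after a ≥48 hr, 37 °C incubation.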
# An asterisk follows results filed as active; u = inconclusive; x = no result given; [ ] = remark or other dose. The call rests on the fitted dose curve; in most records, active means well fitted curve in the direction sought with a large enough effect; inconclusive means small, poorly fitted or top-dose-only effect, or another doubt; inactive means no such curve, though single readings can be large; an effect the other way counts as inactive or inconclusive. On the % scale 0 is the no-effect control and ±100 the full control effect; potency means the concentration at half of the fitted maximal effect.
SMILES,DT40 TDP1 CPT,RORgamma inh,TDP1 block,Gal4-VP16 FLuc,TDP1 cell noCPT
O=c1c(-c2ccc(O)cc2)coc2cc(O)cc(O)c12,13µM*,u,6%,5%,12µM*
CCC(=O)N1CCc2cc(Br)cc(S(=O)(=O)N3CCN(c4ccccc4OC)CC3)c21,u,x,0%,x,23µM*
O=C(c1ccc2c(c1)CCN2S(=O)(=O)c1ccc(Cl)cc1)N1CCN(c2ccccc2F)CC1,21µM*,x,7%,x,16µM*
CCOC(=O)C1=C(CN2CCN(c3cc(C)ccc3C)CC2)NC(=O)NC1c1ccc(Cl)cc1 (stereo not given),u,x,7%,x,16µM*
CC(=O)Nc1ccc(-c2csc(Nc3ccccn3)n2)cc1,u,21%,x,-4%,-25%
CCCCCCCCC(=O)N/N=C/c1ccccn1,18µM*,-88%,-2%,-8%,u
COc1cccc(C=C(C(C)=O)C(=O)c2ccccc2)c1,21µM*,x,x,x,15µM*
CCN1C[C@@H]2[C@@H]3C(=O)N(Cc4ccccc4)C(=O)[C@@H]3[C@](Cc3ccccc3)(C1=O)N2C(=O)c1ccc(C(C)(C)C)cc1,16µM*,x,x,x,18µM*
COc1cc(Cl)c(C)cc1NC(=O)COC(=O)C1CC1C (stereo not given),0%,x,-6%,x,9%
CN(C)c1ccc(-c2nnn(CC(=O)N3c4ccccc4CCc4ccccc43)n2)cc1,u,17%,8%,-6%,16µM*
CC(=O)c1cn(-c2ccc(Cl)cc2)c(=O)[nH]c1=O,25%,u,x,8%,5%
S=c1[nH]nc(-c2ccccc2)n1/N=C/c1cccc(Cl)c1,u,5.6µM*,x,4.5µM*,u
CCOC(=O)c1c(C(=O)OCC)c(C)n(CCc2ccc(OC)c(OC)c2)c1C,23µM*,25%,5%,-6%,u
N#CC1=C(N)Oc2cc(N)ccc2C1c1ccccc1F (stereo not given),7.3µM*,-34%,x,12%,8.2µM*
N=c1c(C(=O)NCC2CCCO2)cc2c(=O)n3ccccc3nc2n1Cc1cccnc1 (stereo not given),3%,-30%,0%,-1%,-8%
CC(C)(C)S(=O)N1Cc2cc(C(=O)NCC(F)(F)F)nc(-c3cccc(-c4cccc(F)c4)c3)c2[C@@H]1CCO (stereo not given in full),18µM*,x,x,x,18µM*
S=C(NCCc1ccc(Cl)cc1)Nc1ccc(Cl)cc1Cl,u,5.6µM*,-2%,4.5µM*,u
Cc1cccc(/C=N/NC(=O)CN2CCCCCCC2)c1,-3%,-24%,u,-17%,-14%
COc1ccc(/C=N/n2cnn(Cc3ccccc3Cl)c2=S)cc1,3%,-1%,-3%,-24%,u
CCNC(=O)C/C(C)=N/NC(=O)C1CCCCC1,-8%,11µM*,8%,u,-5%
NC(=O)c1ccccc1OCc1cccc2ccccc12,u,0%,x,-18%,-16%
O=C(NCCN1CCOCC1)c1ccccc1Oc1ccccc1,-8%,3%,9%,-6%,-8%
CC(C)C(=O)NCCc1c[nH]c2ccccc12,17%,3%,1%,0%,-17%
COc1ccccc1OCC(=O)OCC(=O)Nc1ncc(Cl)cc1Cl,-23%,-26%,2%,11%,8%
COC(=O)c1sc(-c2ccc(C(C)(C)C)cc2)cc1NC(=O)CCC(=O)O,16µM*,1%,3%,u,u
SMILES,DT40 TDP1 CPT,RORgamma inh,TDP1 block,Gal4-VP16 FLuc,TDP1 cell noCPT
COCCCNC(=S)Nc1c(C)cc(C)cc1C,5%,11µM*,x,u,5%
COc1ccc(S(=O)(=O)N(C)C[C@H]2OCCCC[C@H](C)Oc3ccc(NC(=O)Nc4ccc(F)cc4)cc3C(=O)N([C@H](C)CO)C[C@H]2C)cc1,u,x,x,x,-11%
N=c1sccn1CC(=O)NCc1ccc(Cl)cc1Cl,14%,15%,6%,-10%,-12%
Cc1cc(C)cc(N(CC(=O)Nc2cccc(C)n2)S(=O)(=O)c2c(C)noc2C)c1,21µM*,u,-3%,-19%,13µM*
O=C(Nn1cnc2ccccc2c1=O)c1cccc(Cl)c1,-2%,33%,-4%,u,-17%
O=C(Nc1cccc(C(=O)Nc2ccc(Br)cc2)c1)c1ccccc1,u,u,x,1%,12µM*
Cc1ccc(-n2c(SCC(=O)N3CCOCC3)nnc2-c2cccnc2)cc1C,4%,-16%,4%,4%,-9%
COc1ccc(-c2cc(C(=O)NCc3ccc(F)cc3)c3c(-c4ccc(F)cc4)[nH]nc3n2)cc1OC,16µM*,x,0%,x,18µM*
CC(C)c1cc(Br)ccc1OCCCN1C(=O)NC(C)(C)C1=O,u,12%,4%,-3%,u
Cc1ccc(N(Cc2cccs2)C(=O)c2ccccc2Cl)cc1,13µM*,x,-1%,x,18µM*
CCOc1ccc(C(=O)Nc2ccc3oc(-c4ccc5ccccc5c4)nc3c2)cc1,3.7µM*,x,2%[2.28 µM],x,u
CC(C)CNC(=O)[C@H](Cc1ccccc1)NC(=O)c1cccs1,-2%,-17%,8%[0.0935 µM],4%,-12%
Nc1[nH]n2c(=O)c3c(nc2c1N=Nc1ccccc1)CCCC3,u,-28%,6%,-7%,18µM*
CC1CC1C(=O)OCC(=O)Nc1ccc2[nH]c(=O)[nH]c2c1 (stereo not given),-13%,2%,-8%,-3%,-6%
CC(=O)c1ccc(NC(=O)Nc2ccc(NS(=O)(=O)c3ccc(C)cc3)cc2)cc1,u,u,3%,-4%,u
c1ccc(N2CCN(c3cnc4ccccc4n3)CC2)cc1,u,20%,1%,-10%,u
COc1cc(/C=N/N2CCCCC2)cc(OC)c1O,18µM*,-3%,x,-1%,18µM*

# Screening data deposited in PubChem BioAssay by National Center for Advancing Translational Sciences (NCATS).
